PubChem BioAssay
Measured potencies and affinities stand elsewhere. Inconclusive results are not listed. Active and inactive are the calls of the source. Unless noted, how the calls were made is not given here.

Assays:
[1] = cytotoxicity in PAX8-dependent RMG-1 cells, dose response, cell-based, cherry-pick (AID 687029;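 active means signal drop whose fitted half-maximal concentration is at most twice the top valid dose, in every test run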;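 further: cells exposed to compound for 96 hours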)
[2] = cytotoxicity in IOSE-T80 ovarian epithelial cells, dose response, selectivity assay for PAX8 inhibitor project, cell-based, cherry-pick (AID 687032;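 active means fitted half-maximal concentration for viability loss no higher than twice the top valid dose, in every repeat run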;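 further: cells exposed to compound for 96 h before reading; 0% = neutral control wells and -100% = 2 µM mitoxantrone kill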)
[3] = inhibitors of CMV-promoter luciferase reporter, dose response, counter-screen for Pax8 inhibitor project, cell-based, HEK293, luminescence, dry powder (AID 743020;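 active means signal-lowering compounds whose fitted half-maximal concentration is at or below twice the top tested dose in every run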;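 further: HEK293 cells stably expressing the CMV luciferase reporter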)
[4] = non-specific cell cytotoxicity, dose response, cytotoxicity control for PAX8 inhibitor project, plate reader, dry powder samples (AID 743021)
[5] = IGROV1 ovarian cancer cell cytotoxicity, dose response, PAX8 inhibitor project, plate reader, dry powder samples (AID 743043);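 further: more negative means fewer viable cells or more cytotoxicity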
[6] = NIH:OVCAR-3 ovarian cancer cell cytotoxicity, dose response, PAX8 inhibitor project, plate reader, dry powder samples (AID 743044); settings: max activity: at 35 µM, stronger effect = lower value unless noted
[7] = IOSE-T80 ovarian epithelial cell cytotoxicity, dose response, cytotoxicity control for PAX8 inhibitor project, plate reader, dry powder samples (AID 743045);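 further: 0% = neutral control median and -100% = positive control median; more negative values mean more cell killing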
[8] = A2780 ovarian cancer cell cytotoxicity, dose response, cytotoxicity control, plate reader, dry powder samples (AID 743046);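 further: 0% = neutral control wells and -100% = cytotoxic reference compound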
[9] = cytotoxicity in OVCAR8 ovarian cancer cells, dose response, PAX8 project, cell-based, plate reader, dry powder samples (AID 743197)
[10] = A549 cell cytotoxicity, dose response, cytotoxicity control, plate reader, cherry-pick, antagonist series (AID 743412);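 further: 0% = neutral control wells and -100% = positive control wells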
[11] = HepG2 cell cytotoxicity, dose response, cytotoxicity control, plate reader, cherry-pick, antagonist series (AID 743416);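 further: 0% = neutral control wells and -100% = positive control wells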

Measured: max activity

Cc1cccc(S(=O)(=O)N2CC[C@@H]3[C@H](CO)Nc4ccc(C5=CCCCC5)cc4[C@@H]32)c1
inactive: [1] | [2] | [3] | [4] | [5] | [6] 25.1% [at 1.1 µM, stronger effect = lower value] | [7] | [8] | [9]

C[C@@H]1CN([C@@H](C)CO)C(=O)c2cc(NC(=O)Nc3ccc(C(F)(F)F)cc3)ccc2O[C@@H](C)CCCCO[C@H]1CN(C)Cc1ccc(Cl)c(Cl)c1
inactive: [1] | [2] | [3] | [4] | [5] | [6] -12.8% [at 0.26 µM, stronger effect = lower value] | [7] | [8] | [9]

Cc1ccc(S(=O)(=O)Nc2ccc3c(c2)C(=O)N([C@@H](C)CO)C[C@@H](C)[C@@H](CN(C)Cc2ccc(C(F)(F)F)cc2)OCCCC[C@H](C)O3)cc1
inactive: [1] | [2] | [3] | [4] | [5] | [6] -14.9% [at 2.1 µM, stronger effect = lower value] | [7] | [8] | [9]

C[C@@H]1CN([C@H](C)CO)C(=O)c2cc(NC(=O)Nc3ccc(F)cc3)ccc2O[C@@H](C)CCCCO[C@H]1CN(C)S(=O)(=O)c1ccc(F)cc1
inactive: [1] | [2] | [3] | [4] | [5] | [6] -9.65% [at 0.5 µM, stronger effect = lower value] | [7] | [9]

C[C@H](CO)N1C[C@H](C)[C@@H](CN(C)Cc2ccc(Cl)c(Cl)c2)OCCCC[C@H](C)Oc2ccc(NS(=O)(=O)c3ccccc3)cc2C1=O
inactive: [1] | [2] | [3] | [4] | [5] | [6] -29.2% [at 2.1 µM, stronger effect = lower value] | [7] | [9]

C[C@H]1CCCCO[C@H](CN(C)S(=O)(=O)c2ccc(Cl)cc2)[C@@H](C)CN([C@@H](C)CO)C(=O)c2cc(NS(=O)(=O)c3ccc(F)cc3)ccc2O1
inactive: [1] | [2] | [3] | [4] | [5] | [6] -9.44% [at 4.2 µM, stronger effect = lower value] | [7] | [9]

O=C(Nc1ccc(F)cc1)N1CCCCN2[C@@H](CO)[C@@H](c3ccc(-c4cccc(F)c4)cc3)[C@@H]2C1
inactive: [1] | [2] | [3] | [4] | [5] | [6] -20% | [7] | [9]

O=C(CN1C(=O)c2ccccc2S1(=O)=O)c1ccccc1Cl
inactive: [1] | [2] | [3] | [4] | [5] | [6] | [7] | [8] | [10] | [11]

C[C@H]1CCCCO[C@@H](CN(C)C(=O)Nc2ccc(C(F)(F)F)cc2)[C@@H](C)CN([C@@H](C)CO)C(=O)c2cc(NS(=O)(=O)c3cn(C)cn3)ccc2O1
inactive: [1] | [2] | [3] | [4] | [5] | [6] -16.1% | [7] | [8] | [9]

Cc1ccc(S(=O)(=O)Nc2ccc3c(c2)C(=O)N([C@@H](C)CO)C[C@@H](C)[C@H](CN(C)S(=O)(=O)c2ccc(Cl)cc2)OCCCC[C@@H](C)O3)cc1
inactive: [1] | [2] | [3] | [4] | [5] | [6] 20.2% [at 0.26 µM, stronger effect = lower value] | [7] | [9]

C[C@H]1CN([C@@H](C)CO)C(=O)Cc2cc(NC(=O)Nc3ccc(C(F)(F)F)cc3)ccc2O[C@H]1CN(C)C(=O)Nc1ccc(C(F)(F)F)cc1
inactive: [1] | [2] | [3] | [4] | [5] | [6] 24.3% [at 0.56 µM, stronger effect = lower value] | [7] | [9]

N#C[C@H]1[C@H](c2ccc(C#CC3CCCCC3)cc2)[C@H](CO)N1C(=O)Nc1ccc(F)cc1
inactive: [1] | [2] | [3] | [4] | [5] | [6] -34% [at 0.5 µM, stronger effect = lower value] | [7] | [9]

C[C@@H]1CN([C@H](C)CO)C(=O)c2cc(NS(=O)(=O)c3ccc(Cl)cc3)ccc2O[C@@H](C)CCCCO[C@H]1CN(C)C(=O)C1CCCCC1
inactive: [1] | [2] | [3] | [4] | [5] | [6] -15.5% [at 0.56 µM, stronger effect = lower value] | [7] | [9]

Cc1noc(C)c1S(=O)(=O)N(C)C[C@H]1OCCCC[C@@H](C)Oc2ccc(NS(=O)(=O)c3ccc(Cl)cc3)cc2C(=O)N([C@@H](C)CO)C[C@H]1C
inactive: [1] | [2] | [3] | [4] | [5] | [6] -28.8% [at 2.1 µM, stronger effect = lower value] | [7] | [9]

C[C@H]1CN([C@@H](C)CO)C(=O)c2cccc(NC(=O)Nc3ccc(F)cc3)c2O[C@H]1CN(C)C(=O)Nc1ccc(C(F)(F)F)cc1
inactive: [1] | [2] | [3] | [4] | [5] | [6] 10.2% [at 0.26 µM, stronger effect = lower value] | [7] | [8] | [9]

C[C@@H]1CCCCO[C@@H](CN(C)Cc2ccc(Cl)c(Cl)c2)[C@H](C)CN([C@@H](C)CO)C(=O)c2cc(NC(=O)Nc3ccccc3)ccc2O1
inactive: [1] | [2] | [3] | [4] | [5] | [6] 10.2% [at 16 µM, stronger effect = lower value] | [7] | [9]

Cc1ccc(S(=O)(=O)Nc2ccc3c(c2)C(=O)N([C@H](C)CO)C[C@H](C)[C@@H](CN(C)S(=O)(=O)c2cccs2)OCCCC[C@H](C)O3)cc1
inactive: [1] | [2] | [3] | [4] | [5] | [7]

C[C@@H]1CCCCO[C@@H](CN(C)C(=O)NC2CCCCC2)[C@H](C)CN([C@H](C)CO)C(=O)c2cc(NS(=O)(=O)c3ccc(Cl)cc3)ccc2O1
inactive: [1] | [2] | [3] | [4] | [5] | [7]

C[C@@H]1CN([C@H](C)CO)C(=O)c2cc(NC(=O)Nc3ccc(C(F)(F)F)cc3)ccc2O[C@@H](C)CCCCO[C@@H]1CN(C)Cc1ccc(Cl)c(Cl)c1
inactive: [1] | [2] | [3] | [4] | [5] | [7]

C[C@@H]1CCCCO[C@H](CN(C)S(=O)(=O)c2ccc(Cl)cc2)[C@@H](C)CN([C@@H](C)CO)C(=O)c2cc(NC(=O)Nc3ccc(C(F)(F)F)cc3)ccc2O1
inactive: [1] | [2] | [3] | [4] | [5] | [6] 9.63% [at 2.1 µM, stronger effect = lower value] | [7] | [8] | [9]

Cc1noc(C)c1S(=O)(=O)Nc1ccc2c(c1)C(=O)N([C@@H](C)CO)C[C@H](C)[C@H](CN(C)C(=O)Nc1ccc(C(F)(F)F)cc1)OCCCC[C@H](C)O2
inactive: [1] | [2] | [3] | [4] | [5] | [6] -38.6% | [7] | [9]

C[C@H](CO)N1C[C@H](C)[C@H](CN(C)Cc2ccc(Cl)c(Cl)c2)Oc2c(NS(=O)(=O)c3ccc(Cl)cc3)cccc2C1=O
inactive: [1] | [2] | [3] | [4] | [5] | [6] 53.6% | [7] | [8] | [9]

C[C@@H]1CN([C@H](C)CO)C(=O)c2cc(NS(=O)(=O)c3ccc(F)cc3)ccc2O[C@@H](C)CCCCO[C@H]1CN(C)S(=O)(=O)c1ccc(Cl)cc1
inactive: [1] | [2] | [3] | [4] | [5] | [7]

Cc1ccc(S(=O)(=O)Nc2ccc3c(c2)C(=O)N([C@H](C)CO)C[C@H](C)[C@@H](CN(C)S(=O)(=O)c2ccc(Cl)cc2)OCCCC[C@H](C)O3)cc1
inactive: [1] | [2] | [3] | [4] | [5] | [7]

C[C@H]1CN([C@@H](C)CO)C(=O)Cc2cc(NC(=O)NC3CCCCC3)ccc2O[C@H]1CN(C)Cc1ccc(-c2ccccc2)cc1
inactive: [1] | [2] | [3] | [4] | [5] | [7] | [8]

Cc1ccc(S(=O)(=O)Nc2ccc3c(c2)C(=O)N([C@H](C)CO)C[C@@H](C)[C@H](CN(C)C(=O)Nc2cccc4ccccc24)OCCCC[C@@H](C)O3)cc1
inactive: [1] | [2] | [3] | [4] | [5] | [7] | [8]

CO[C@H]1CN(C)C(=O)c2cc(NC(=O)c3ccc(-c4ccccc4)cc3)ccc2OC[C@@H](C)NC[C@@H]1C
inactive: [1] | [2] | [3] | [4] | [5] | [7]

C[C@@H]1CN([C@H](C)CO)S(=O)(=O)c2ccc(C#Cc3cccc(F)c3)cc2O[C@@H]1CN(C)C(=O)NC1CCCCC1
inactive: [1] | [2] | [3] | [4] | [5] | [7]

C[C@H](CO)N1C[C@H](C)[C@@H](CN(C)S(=O)(=O)c2cccc(F)c2)OCc2ccccc2-c2c(n(C)c3ccccc23)C1=O
inactive: [1] | [2] | [3] | [4] | [5] | [7] | [8]

Cc1ccccc1-c1ccc2c(c1)O[C@H](CN(C)C(=O)Nc1ccc(C(F)(F)F)cc1)[C@@H](C)CN([C@H](C)CO)S2(=O)=O
inactive: [1] | [2] | [3] | [4] | [5] | [7] | [8]

C[C@H]1CCCCO[C@@H](CN(C)Cc2ccc(C(F)(F)F)cc2)[C@@H](C)CN([C@@H](C)CO)C(=O)c2cc(NC(=O)Cc3ccccc3)ccc2O1
inactive: [1] | [2] | [3] | [4] | [5] | [7]

O=C(Nc1ccc(C(F)(F)F)cc1)Nc1ccc2c(c1)[C@H]1C[C@@H](CC(=O)N3CCc4ccccc4C3)O[C@@H](CO)[C@H]1O2
inactive: [1] | [2] | [3] | [4] | [5] | [7] | [8]

C[C@@H]1CCCCO[C@H](CN(C)S(=O)(=O)c2ccccc2)[C@H](C)CN([C@@H](C)CO)C(=O)c2cc(NS(=O)(=O)c3ccc(Cl)cc3)ccc2O1
inactive: [1] | [2] | [3] | [4] | [5] | [7]
